# Source: PubChem BioAssay (EPA / NIEHS)
# Calls of active or inactive are those of the source. The calls were made as follows: active = hit-call score of the fitted dose curve at least 0.9, where 1 is the maximum; inactive = score below 0.9.
# Columns and labels:
# [1] = ATG_CMV_CIS: Attagene CIS-FACTORIAL HepG2 Assay for human CMV (Internal Marker) (AID 2282928); conditions: HepG2 CMV promoter reporter, transcription factor profiling; actives raise or lower the signal;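 also: endpoint acts as a background internal control marker rather than a target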
# Method in brief: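 Fluorescence intensity of RT-PCR-derived reporter fragments, resolved by capillary electrophoresis, gives the signal. HepG2 liver cells bearing transfected cis-element reporters were treated 24 h; activity in either direction was fit relative to DMSO-treated controls.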
# [2] = ATG_DR4_LXR_CIS: Attagene CIS-FACTORIAL HepG2 Assay for human Liver X Receptor (LXR), DR4 submotif (AID 2282929); conditions: HepG2 Attagene DR4 cis-reporter, mRNA transcription; actives raise or lower the signal
# Method in brief: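 Total RNA from 24 h-treated, MRTU-transfected HepG2 cells underwent reverse transcription, PCR, fluorescent primer extension and restriction digestion before capillary electrophoresis. Both increases and decreases in reporter signal were fitted against DMSO.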
# [3] = ATG_AP_1_CIS: Attagene CIS-FACTORIAL HepG2 Assay for human Activator Protein 1 (AP-1) (AID 2282931); conditions: HepG2 Attagene cis-factorial AP-1 reporter mRNA; actives raise or lower the signal
# Method in brief: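 HepG2, transient cis-reporter transfection; 24 h; readout RT-PCR/CE fluorescence; DMSO baseline, gain and loss fitted.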
# [4] = biological target: Transcription factor E2F1 (Homo sapiens) (UniProt Q01094); assay: ATG_E2F_CIS: Attagene CIS-FACTORIAL HepG2 Assay for human E2F Transcription Factor 1 (AID 2282935); conditions: HepG2 Attagene cis-reporter, E2F reporter RNA transcripts; actives raise or lower the signal
# Method in brief: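 Fluorescent RT-PCR products, digested with HpaI for 2 h at 37 C, are separated by capillary electrophoresis. Source RNA comes from transfected HepG2 cultures treated for 24 h.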
# [5] = ATG_E_Box_CIS: Attagene CIS-FACTORIAL HepG2 Assay for human Enhancer Box (E-box) (AID 2282936); conditions: HepG2 E-box cis-reporter transcription, actives raise or lower the signal
# Method in brief: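 Fluorescent reporter fragments separated by capillary electrophoresis gave the signal; mRNA came from HepG2 cells transfected with cis-element reporters and treated 24 h. Curves fitted bidirectionally relative to DMSO controls.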
# [6] = ATG_M_19_CIS: Attagene CIS-FACTORIAL HepG2 Assay for M19 Transcription Factor (Internal Marker) (AID 2282939); conditions: HepG2 Attagene CIS-FACTORIAL M19 internal marker reporter; actives raise or lower the signal
# Method in brief: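 HepG2 cells transiently transfected with cis-regulated multiplexed reporter units, dosed 24 h. Reporter mRNA quantified by RT-PCR and capillary electrophoresis; internal background marker fitted bidirectionally versus DMSO.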
# [7] = ATG_FoxO_CIS: Attagene CIS-FACTORIAL HepG2 Assay for human Forkhead box O (FoxO) (AID 2282943); conditions: HepG2 Attagene cis-reporter, FoxO element, mRNA; actives raise or lower the signal
# Method in brief: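 Human hepatoma HepG2 cells carry transiently introduced reporter transcription units controlled by cis promoter elements. Chemical treatment lasted 24 h, and mRNA signal was compared with DMSO.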
# [8] = ATG_GATA_CIS: Attagene CIS-FACTORIAL HepG2 Assay for human GATA Binding Protein (AID 2282944); conditions: HepG2 GATA cis-element reporter, Attagene multiplex mRNA; actives raise or lower the signal
# Method in brief: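 HepG2 cells transiently transfected with multiplexed cis-element reporter units measure endogenous GATA activity; after 24 h compound exposure, reporter mRNA quantified by RT-PCR and capillary electrophoresis. Changes fitted in both directions vs DMSO.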
# [9] = ATG_GLI_CIS: Attagene CIS-FACTORIAL HepG2 Assay for human Zinc Finger Protein GLI1 (AID 2282945); conditions: HepG2, Attagene cis-factorial reporter mRNA, GLI element; actives raise or lower the signal
# Method in brief: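 Bidirectional curve fits relative to DMSO, using reporter mRNA levels from RT-PCR plus capillary electrophoresis. Cells were HepG2 transiently carrying cis-regulated reporter constructs, harvested 24 h after dosing.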
# [10] = ATG_M_32_CIS: Attagene CIS-FACTORIAL HepG2 Assay for M32 Transcription Factor (Internal Marker) (AID 2282949); conditions: HepG2 Attagene cis-factorial M32 reporter, mRNA; actives raise or lower the signal;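 also: background control marker of the multiplexed CIS panel rather than a real target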
# Method in brief: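 Using DMSO as baseline, bidirectional curve fits were applied to reporter mRNA signals. These came from transiently transfected HepG2 cells exposed for 24 h, with RNA analysed by RT-PCR, FAM primer extension, HpaI digestion and CE.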
# [11] = ATG_M_06_CIS: Attagene CIS-FACTORIAL HepG2 Assay for M06 Transcription Factor (Internal Marker) (AID 2282950); conditions: HepG2 Attagene CIS-FACTORIAL M06 internal marker reporter; actives raise or lower the signal
# Method in brief: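 Internal background marker within multiplexed cis-reporter HepG2 system. Cells transiently transfected, dosed 24 h; reporter mRNA measured by RT-PCR, HpaI digestion and capillary electrophoresis. Bidirectional fit relative to DMSO.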
# [12] = biological target: Paired box protein Pax-6 (Homo sapiens) (UniProt P26367); assay: ATG_Pax6_CIS: Attagene CIS-FACTORIAL HepG2 Assay for human Paired Box 6 (PAX6) (AID 2282956); conditions: HepG2 CIS-FACTORIAL PAX6 reporter transcription, RNA readout; actives raise or lower the signal
# Method in brief: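 Values derive from bidirectional curve fitting of reporter mRNA signal relative to DMSO. HepG2 cells bearing transfected cis-regulated MRTUs were exposed for 24 h; transcripts were read by RT-PCR and capillary electrophoresis.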
# [13] = ATG_Sox_CIS: Attagene CIS-FACTORIAL HepG2 Assay for human SRY-box transcription factor (SOX) (AID 2282960); conditions: HepG2 Attagene cis-factorial SOX reporter, mRNA; actives raise or lower the signal
# Method in brief: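 HepG2, cis reporter units, 24 h exposure. Reporter mRNA: RT-PCR → FAM labelling → HpaI → CE fluorescence. Bidirectional fit vs DMSO.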
# [14] = biological target: Signal transducer and activator of transcription 3 (Homo sapiens) (UniProt P40763); assay: ATG_STAT3_CIS: Attagene CIS-FACTORIAL HepG2 Assay for human Signal Transducer and Activator of Transcription 3 (STAT3) (AID 2282963); conditions: HepG2, Attagene cis-factorial STAT3 reporter transcription; actives raise or lower the signal
# Method in brief: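 Cis-factorial format: endogenous transcription factors in HepG2 drive transfected reporter units. After 24 h treatment, reporter RNA was reverse-transcribed, amplified, FAM-labelled and HpaI-digested before CE analysis; activity scored in both directions against DMSO.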
# [15] = ATG_TCF_b_cat_CIS: Attagene CIS-FACTORIAL HepG2 Assay for human T-Cell-Factor with beta-catenin (TCF/b-cat) (AID 2282965); conditions: HepG2 TCF/beta-catenin cis-reporter transcription, actives raise or lower the signal
# Method in brief: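 Measured: reporter mRNA in HepG2 transiently transfected with cis-promoter reporter units, 24 h after chemical addition. Fitting was bidirectional, DMSO as negative control.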
# [16] = ATG_TAL_CIS: Attagene CIS-FACTORIAL HepG2 Assay for human TAL Basal Promoter (AID 2282966); conditions: HepG2 Attagene cis-factorial TAL promoter reporter; actives raise or lower the signal;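 also: background control endpoint measuring basal TAL promoter reporter mRNA not a specific factor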
# Method in brief: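 Basal-promoter background-control endpoint from a multiplexed HepG2 reporter panel. Cells were exposed 24 h, then reporter mRNA was read by RT-PCR/CE fluorescence and fitted in both directions relative to DMSO.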
# [17] = ATG_TGFb_CIS: Attagene CIS-FACTORIAL HepG2 Assay for human Transforming Growth Factor (TGF) (AID 2282967); conditions: HepG2 Attagene CIS TGFb reporter, mRNA transcription; actives raise or lower the signal
# Method in brief: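 HepG2 cells transiently transfected with cis-promoter-driven multiple reporter units measure endogenous TF activity; reporter mRNA quantified at 24 h by RT-PCR, FAM labeling, HpaI digestion and capillary electrophoresis. Bidirectional fit vs DMSO.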
# [18] = biological target: Transcriptional activator Myb (Homo sapiens) (UniProt P10242); assay: ATG_Myb_CIS: Attagene CIS-FACTORIAL HepG2 Assay for human Myeloblastosis (Myb) Proto-Oncogene Transcription Factor (AID 2282986); conditions: HepG2 Attagene CIS-FACTORIAL Myb reporter transcription; actives raise or lower the signal
# Method in brief: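 After 24 h of compound dosing, total RNA from transfected HepG2 cells is reverse-transcribed and the reporter sequences amplified, labeled and separated by capillary electrophoresis. Values come from bidirectional fitting against DMSO.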
# [19] = biological target: Myc proto-oncogene protein (Homo sapiens) (UniProt P01106); assay: ATG_Myc_CIS: Attagene CIS-FACTORIAL HepG2 Assay for human Myelocytomatosis (Myc) Proto-Oncogene Transcription Factor (AID 2282990); conditions: HepG2, Attagene cis-reporter transcription factor activity; actives raise or lower the signal
# Method in brief: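 Cells of the HepG2 human liver line bear multiple cis-driven reporter transcription units. Reporter mRNA after 24 h exposure is reverse-transcribed, amplified, labelled and resolved by capillary electrophoresis, with gain- or loss-of-signal fitting relative to DMSO.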
# [20] = ATG_Oct_MLP_CIS: Attagene CIS-FACTORIAL HepG2 Assay for human Octamer-Binding Transcription Factor (Oct) (AID 2282993); conditions: HepG2 Attagene cis-factorial Oct reporter, mRNA; actives raise or lower the signal
# Method in brief: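 HepG2 cells transiently transfected with cis-element-driven reporter transcription units (endogenous TF activity); 24 h compound exposure. Reporter mRNA quantified by RT-PCR, 6-FAM labelling, HpaI digestion and capillary electrophoresis; bidirectional fit versus DMSO baseline.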
# Sequence of Myc proto-oncogene protein (Homo sapiens) (P01106 whole entry, looked up): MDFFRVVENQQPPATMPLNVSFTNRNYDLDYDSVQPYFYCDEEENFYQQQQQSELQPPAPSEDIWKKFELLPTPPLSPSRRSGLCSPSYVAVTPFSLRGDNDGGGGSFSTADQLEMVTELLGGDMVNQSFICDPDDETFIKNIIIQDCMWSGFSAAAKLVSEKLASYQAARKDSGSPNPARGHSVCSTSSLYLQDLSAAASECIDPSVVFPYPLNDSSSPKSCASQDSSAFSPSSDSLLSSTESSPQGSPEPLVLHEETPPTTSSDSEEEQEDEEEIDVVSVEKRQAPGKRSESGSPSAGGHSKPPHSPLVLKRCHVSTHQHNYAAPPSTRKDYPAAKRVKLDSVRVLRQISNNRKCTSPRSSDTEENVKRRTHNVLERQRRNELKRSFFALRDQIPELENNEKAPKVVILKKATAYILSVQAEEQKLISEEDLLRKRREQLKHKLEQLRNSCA
# Sequence of Transcription factor E2F1 (Homo sapiens) (Q01094 whole entry, looked up): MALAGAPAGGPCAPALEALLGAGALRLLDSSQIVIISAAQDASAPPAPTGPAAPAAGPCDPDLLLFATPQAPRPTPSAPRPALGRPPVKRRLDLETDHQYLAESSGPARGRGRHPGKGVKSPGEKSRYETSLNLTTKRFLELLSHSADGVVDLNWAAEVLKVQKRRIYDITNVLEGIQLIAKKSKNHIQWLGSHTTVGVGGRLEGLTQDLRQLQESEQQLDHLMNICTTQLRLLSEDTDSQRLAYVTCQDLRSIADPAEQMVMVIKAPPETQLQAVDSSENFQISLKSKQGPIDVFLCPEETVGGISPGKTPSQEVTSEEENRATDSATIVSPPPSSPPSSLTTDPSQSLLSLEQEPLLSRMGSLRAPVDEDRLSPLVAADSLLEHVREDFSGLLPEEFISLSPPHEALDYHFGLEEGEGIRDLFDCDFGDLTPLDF
# Sequence of Paired box protein Pax-6 (Homo sapiens) (P26367 whole entry, looked up): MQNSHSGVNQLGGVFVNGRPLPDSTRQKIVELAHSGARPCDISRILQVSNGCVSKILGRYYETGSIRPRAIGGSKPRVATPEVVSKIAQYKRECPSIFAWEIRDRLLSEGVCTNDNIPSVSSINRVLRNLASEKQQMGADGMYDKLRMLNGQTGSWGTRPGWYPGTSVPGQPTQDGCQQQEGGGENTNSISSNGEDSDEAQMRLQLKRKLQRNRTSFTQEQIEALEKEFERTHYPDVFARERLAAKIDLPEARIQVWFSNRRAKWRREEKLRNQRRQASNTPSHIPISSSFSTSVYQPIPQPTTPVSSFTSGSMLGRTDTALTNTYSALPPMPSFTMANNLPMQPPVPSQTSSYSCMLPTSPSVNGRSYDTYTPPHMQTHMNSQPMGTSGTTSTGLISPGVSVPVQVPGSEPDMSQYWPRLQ
# Sequence of Signal transducer and activator of transcription 3 (Homo sapiens) (P40763 whole entry, looked up): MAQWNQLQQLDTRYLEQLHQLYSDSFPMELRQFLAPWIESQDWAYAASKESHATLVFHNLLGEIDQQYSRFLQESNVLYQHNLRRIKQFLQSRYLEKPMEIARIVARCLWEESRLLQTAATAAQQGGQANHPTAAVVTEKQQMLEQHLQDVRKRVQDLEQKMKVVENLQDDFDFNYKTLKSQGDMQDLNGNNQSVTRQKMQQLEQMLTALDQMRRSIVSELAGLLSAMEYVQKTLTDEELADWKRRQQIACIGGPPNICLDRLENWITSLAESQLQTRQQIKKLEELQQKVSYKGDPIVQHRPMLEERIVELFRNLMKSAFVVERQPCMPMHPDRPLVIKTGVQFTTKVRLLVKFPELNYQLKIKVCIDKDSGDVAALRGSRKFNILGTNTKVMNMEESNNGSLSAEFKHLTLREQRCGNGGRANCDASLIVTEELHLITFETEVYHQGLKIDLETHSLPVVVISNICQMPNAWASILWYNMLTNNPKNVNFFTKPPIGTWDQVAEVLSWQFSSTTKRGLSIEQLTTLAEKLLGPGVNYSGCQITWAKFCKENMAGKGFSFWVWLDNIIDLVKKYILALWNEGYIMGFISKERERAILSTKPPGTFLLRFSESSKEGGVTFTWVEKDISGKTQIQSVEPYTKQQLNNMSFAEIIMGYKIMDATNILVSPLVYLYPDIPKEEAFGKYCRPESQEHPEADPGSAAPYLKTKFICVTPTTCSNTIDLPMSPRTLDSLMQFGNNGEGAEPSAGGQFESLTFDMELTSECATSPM
# Sequence of Transcriptional activator Myb (Homo sapiens) (P10242 whole entry, looked up): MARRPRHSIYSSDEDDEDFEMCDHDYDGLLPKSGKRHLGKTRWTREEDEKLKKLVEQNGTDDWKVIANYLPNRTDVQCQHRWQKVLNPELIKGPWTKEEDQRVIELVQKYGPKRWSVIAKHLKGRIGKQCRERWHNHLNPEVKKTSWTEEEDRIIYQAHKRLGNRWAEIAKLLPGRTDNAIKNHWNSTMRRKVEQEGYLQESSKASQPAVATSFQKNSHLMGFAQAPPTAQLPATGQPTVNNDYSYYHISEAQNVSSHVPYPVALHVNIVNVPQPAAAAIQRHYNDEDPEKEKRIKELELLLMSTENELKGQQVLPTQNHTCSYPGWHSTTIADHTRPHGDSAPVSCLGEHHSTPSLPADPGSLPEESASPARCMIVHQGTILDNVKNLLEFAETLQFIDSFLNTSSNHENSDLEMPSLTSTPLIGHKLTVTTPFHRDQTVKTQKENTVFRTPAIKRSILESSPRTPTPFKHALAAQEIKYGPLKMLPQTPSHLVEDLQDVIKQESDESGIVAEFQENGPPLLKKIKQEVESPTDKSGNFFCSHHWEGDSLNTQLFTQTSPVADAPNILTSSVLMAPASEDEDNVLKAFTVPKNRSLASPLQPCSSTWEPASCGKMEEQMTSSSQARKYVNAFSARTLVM
smiles,measurement,setting,value
CCCCCCCC#N,outcome,[1],inactive
same,outcome,[2],inactive
same,outcome,[3],inactive
same,outcome,[4],inactive
same,outcome,[5],inactive
same,outcome,[6],inactive
same,outcome,[7],inactive
same,outcome,[8],inactive
same,outcome,[9],inactive
same,outcome,[10],inactive
same,outcome,[11],inactive
same,outcome,[12],inactive
same,outcome,[13],inactive
same,outcome,[14],inactive
same,outcome,[15],inactive
same,outcome,[16],inactive
same,outcome,[17],inactive
same,outcome,[18],inactive
same,outcome,[19],inactive
same,outcome,[20],inactive
CCC(C)NC(N)=O (stereo not given),outcome,[1],inactive
same,outcome,[2],inactive
same,outcome,[3],inactive
same,outcome,[4],inactive
same,outcome,[5],inactive
same,outcome,[6],inactive
same,outcome,[7],inactive
same,outcome,[8],inactive
same,outcome,[9],inactive
same,outcome,[10],inactive
same,outcome,[11],inactive
same,outcome,[12],inactive
same,outcome,[13],inactive
same,outcome,[14],inactive
same,outcome,[15],inactive
same,outcome,[16],inactive
same,outcome,[17],inactive
same,outcome,[18],inactive
same,outcome,[19],inactive
same,outcome,[20],inactive
CCOc1ccc2c(c1)C(C)CC(C)(C)N2 (stereo not given),outcome,[1],inactive
same,outcome,[2],inactive
same,outcome,[3],inactive
same,outcome,[4],inactive
same,outcome,[5],inactive
same,outcome,[6],inactive
same,outcome,[7],inactive
same,outcome,[8],inactive
same,outcome,[9],inactive
same,outcome,[10],inactive
same,outcome,[11],inactive
same,outcome,[12],inactive
same,outcome,[13],inactive
same,outcome,[14],inactive
same,outcome,[15],inactive
same,outcome,[16],inactive
same,outcome,[17],inactive
same,outcome,[18],inactive
same,outcome,[19],inactive
same,outcome,[20],inactive
N#CCN(CC#N)CCN(CC#N)CC#N,outcome,[1],inactive
same,outcome,[2],inactive
same,outcome,[3],inactive
same,outcome,[4],inactive
same,outcome,[5],inactive
same,outcome,[6],inactive
same,outcome,[7],inactive
same,outcome,[8],inactive
same,outcome,[9],inactive
same,outcome,[10],inactive
same,outcome,[11],inactive
same,outcome,[12],inactive
same,outcome,[13],inactive
same,outcome,[14],inactive
same,outcome,[15],inactive
same,outcome,[16],inactive
same,outcome,[17],inactive
same,outcome,[18],inactive
same,outcome,[19],inactive
same,outcome,[20],inactive
C=CC(C)(CCC=C(C)C)OC(=O)c1ccccc1 (stereo not given),AC50,[1],100 µM (active)
same,AC50,[2],34.2 µM (active)
same,AC50,[3],127 µM (active)
same,outcome,[4],inactive
same,outcome,[5],inactive
same,outcome,[6],inactive
same,outcome,[7],inactive
same,outcome,[8],inactive
same,outcome,[9],inactive
same,outcome,[10],inactive
same,outcome,[11],inactive
same,outcome,[12],inactive
same,outcome,[13],inactive
same,outcome,[14],inactive
same,outcome,[15],inactive
same,outcome,[16],inactive
same,outcome,[17],inactive
same,outcome,[18],inactive
same,AC50,[19],131 µM (active)
same,outcome,[20],inactive
COc1c2occc2cc2ccc(=O)oc12,AC50,[1],59.2 µM (active)
same,outcome,[2],inactive
same,outcome,[3],inactive
same,outcome,[4],inactive
same,outcome,[5],inactive
same,outcome,[6],inactive
same,outcome,[7],inactive
same,outcome,[8],inactive
same,outcome,[9],inactive
same,outcome,[10],inactive
same,outcome,[11],inactive
same,outcome,[12],inactive
same,outcome,[13],inactive
same,outcome,[14],inactive
same,outcome,[15],inactive
same,outcome,[16],inactive
same,outcome,[17],inactive
same,outcome,[18],inactive
same,outcome,[19],inactive
same,outcome,[20],inactive
CCCC[N+]1(C)CCCC1,outcome,[1],inactive
same,outcome,[2],inactive
same,outcome,[3],inactive
same,outcome,[4],inactive
same,outcome,[5],inactive
same,outcome,[6],inactive
same,outcome,[7],inactive
same,outcome,[8],inactive
same,outcome,[9],inactive
same,outcome,[10],inactive
same,outcome,[11],inactive
same,outcome,[12],inactive
same,outcome,[13],inactive
same,outcome,[14],inactive
same,outcome,[15],inactive
same,outcome,[16],inactive
same,outcome,[17],inactive
same,outcome,[18],inactive
same,outcome,[19],inactive
same,outcome,[20],inactive
